# Reference: PubChem BioAssay (NCATS)
# Results filed as inconclusive are left out. Where a call stands in place of a potency, no number is given. Activity calls are given as the source filed them. Calls come from the whole dose curve; as a rule, active = well fitted curve in the direction sought with a large enough effect; inconclusive = small, poorly fitted or top-dose-only effect, or another doubt; inactive = no such curve, though single readings can be large; an effect the other way counts as inactive or inconclusive.
# What was measured:
# [1] = system: Zika virus NS2B-NS3 protease (linked construct); assay: Primary screen NINDS Rhodamine qHTS for Zika virus inhibitors (AID 1347160); note: nearly all actives have a fitted effect of over 55% in size; note: potency is the fitted concentration of half-maximal effect
# Method in brief: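 Purified linked NS2B-NS3 protease (NS2B hydrophilic domain joined to NS3 protease by flexible linker), 25 nM in 10 mM Tris-HCl pH 8.0, 0.01% Tween 20. Compounds titrated, 15 min preincubation at room temperature; 1.5 microM Rhodamine110 substrate, FITC fluorescence change over 15 min.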
# [2] = OV-KATE Cancer Cell Toxicity qHTS against the NCATS CANVASS Library (AID 1347345); note: potency is the fitted concentration of half-maximal effect
# Method in brief: (§1)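 Cells were seeded at 1000 per well, allowed 4 h at 37 degrees C/5% CO2, then pin-treated with an 11-point compound series. After 72 h, viability was read as CellTiter-Glo luminescence following 15min at room temperature.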
# [3] = HPAF-II Cancer Cell Toxicity qHTS against the NCATS CANVASS Library (AID 1347346); note: nearly all actives have a fitted effect of over 55% in size; note: potency is the fitted concentration of half-maximal effect
# Method in brief: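 HPAF-II cells were seeded at 1000 cells/well, allowed to settle for 4 h at 37 degrees C, then exposed to compounds in an 11-point series for 72 h. Viability was read by CellTiter-Glo luminescence.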
# [4] = OV-SAHO Cancer Cell Toxicity qHTS against the NCATS CANVASS Library (AID 1347348); note: nearly all actives have a fitted effect of over 55% in size; note: potency is the fitted concentration of half-maximal effect
# Method in brief: as §1
# [5] = HPAF-II 24hr Apoptosis Induction qHTS against the NCATS CANVASS Library (AID 1347356)
# Method in brief: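 HPAF-II cells (500/well) in DMEM + 10% FBS were treated with an 11-point compound series for 24 hours at 37 degrees C. Caspase-3/7 activity was then read by Caspase-Glo DEVD luminescence after 15 min.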
# [6] = HPAF-II 12hr Apoptosis Induction qHTS against the NCATS CANVASS Library (AID 1347358)
# Method in brief: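 HPAF-II cells (500/well, DMEM + 10% FBS) were exposed to compounds for 12 hours at 37 degrees C. Caspase-3/7 activity was then read by Caspase-Glo 3/7 luminescence after 15 min at room temperature.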
# [7] = HEK293 24hr Apoptosis Induction qHTS against the NCATS CANVASS Library (AID 1347359); note: potency is the fitted concentration of half-maximal effect
# Method in brief: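 HEK293 cells (500/well, DMEM + 10% FBS) were exposed to compounds in an 11-point series for 24 hours at 37 degrees C, then caspase-3/7 activity was read by Caspase-Glo DEVD luciferase luminescence after 15 min.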
# [8] = HEK293 12hr Apoptosis Induction qHTS against the NCATS CANVASS Library (AID 1347361); note: potency is the fitted concentration of half-maximal effect
# Method in brief: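 HEK293 cells (500/well) were exposed to an 11-point qHTS concentration series for 12 hours at 37 degrees C. Caspase-3/7 activity was then read by DEVD-substrate luciferase luminescence after 15 min at room temperature.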
# [9] = KB-3-1 Cancer Cell Toxicity qHTS against the NCATS CANVASS Library (AID 1347366); note: nearly all actives have a fitted effect of over 75% in size; note: potency is the fitted concentration of half-maximal effect
# Method in brief: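 KB-3-1 cells (500/well) in DMEM with 10% FBS were exposed to compounds for 72 h at 37C. Viability was read by CellTiter-Glo luminescence.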
# [10] = qHTS for ATAD5 Agonist screened against the NCATS CANVASS Library (AID 1347367);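 note: luciferase reporter driven by ATAD5 which rises upon DNA damage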
# Method in brief: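 Luciferase reporter under ATAD5 control, stably integrated in HEK293T cells (2000/well). Compounds (11 points) incubated 16 h at 37C; viability read first by CellTiter-Fluor, then luminescence reporting ATAD5 activation. MMS positive control.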
# [11] = MCF7 Cancer Cell Toxicity qHTS against the NCATS CANVASS Library (AID 1347369); note: potency is the fitted concentration of half-maximal effect
# Method in brief: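 MCF7 cells (500/well) were exposed 72 h at 37 °C to compounds in an 11-point series. Viability was read as ATP content by CellTiterGlo luminescence.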
# [12] = qHTS for ATAD5 Antagonist screened against the NCATS CANVASS Library (AID 1347370); note: nearly all actives have a fitted effect of over 65% in size; note: potency is the fitted concentration of half-maximal effect
# Method in brief: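 HEK293T cells with a stably integrated ATAD5-controlled luciferase reporter were exposed to compounds (11-pt) alongside 10 uM 5-fluorouridine as ATAD5 stabilizer for 16hr at 37C. Viability was read by CellTiter-Fluor fluorescence, then ATAD5 by luminescence.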
# [13] = J3T Cancer Cell Toxicity qHTS against the NCATS CANVASS Library (AID 1347371); note: potency is the fitted concentration of half-maximal effect
# Method in brief: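 J3T dog glioma cells (500 cells/well) were exposed to compounds in an 11-point series for 72 hr at 37C, 5% CO2. Cytotoxicity was read as ATP content by CellTiterGlo luminescence.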
# [14] = molecular target: Nuclear receptor subfamily 1 group I member 3 (Homo sapiens) (UniProt Q14994); assay: qHTS for Constitutive Androstane Receptor (CAR) Agonist screened against the NCATS CANVASS Library (AID 1347373);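 note: every well also contained 1.5 µM PK11195 alongside the test compound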
# Method in brief: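 HepG2 cells stably expressing hCAR and a CYP2B6-2.2kb luciferase reporter were treated for 24hr at 37C with compounds (11-point qHTS) in the presence of 1.5uM PK11195. Reporter activation was read by ONE-Glo luminescence.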
# [15] = 10-beta competent E. coli microbial cell viability qHTS against the NCATS CANVASS Library (AID 1347376); note: series mostly up to about 46 µM
# Method in brief: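 10-beta competent E. coli (0.9 OD culture diluted to 0.2 OD) exposed to compounds in an 11-point qHTS series, incubated overnight at 37C, 5% CO2. Viability read as ATP by BacTiter-Glo luminescence after 20 min at room temperature.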
# [16] = qHTS for Inflammasome Signaling Inhibitors: IL-1-beta AlphaLISA screen against the NCATS CANVASS Library (AID 1347379);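 note: human THP-1 cells primed with LPS then triggered with ATP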;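 for potency: secreted IL-1B measured as AlphaLISA emission at 615 nm; potency is the fitted concentration of half-maximal effect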
# Method in brief: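 Human THP-1 cells were pretreated 1 hr at 37 °C with compounds (up to 57.5 uM final), then stimulated with LPS (250 ng/mL final) and ATP (1.25 mM final). Secreted IL-1B was read by AlphaLISA after 16 hr.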
# [17] = Cytotoxicity qHTS for assessment of Hepg2 cells membrane integrity screened against the NCATS CANVASS Library (AID 1347387)
# Method in brief: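 HepG2 cells (2000/well) attached overnight at 37C, then received compounds in an 11-point series at 0.59 nM - 46 uM final for 5 hr. LDH release was detected fluorometrically (ex 560/em 590 nm) with CytoTox-ONE reagent after 10 min at room temperature.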
# [18] = qHTS for activators of dead-cell proteases activity screened against the NCATS CANVASS Library (AID 1347392);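 note: luminescence from protease leaking out of membrane-damaged cells cleaving impermeant substrate; rising signal means more cytotoxicity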; note: potency is the fitted concentration of half-maximal effect
# Method in brief: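 HepG2 cells (2000/well) attached 18 h at 37C, then exposed 5 h to compounds (11-point qHTS). Dead-cell protease activity read as luminescence from cell-impermeant AAF-aminoluciferin substrate after 15 min at room temperature.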
# [19] = Vero-766 cells viability qHTS against the NCATS CANVASS Library: Counterscreen for Zika virus inhibition assay (AID 1347394); note: nearly all actives have a fitted effect of over 60% in size; note: potency is the fitted concentration of half-maximal effect
# Method in brief: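 Vero 766 cells (1000/well), without Zika virus, were exposed to compounds for 72 h at 37C. Viability was measured by CellTiter Glo luminescence. Media-only wells served as 100% inhibition.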
# [20] = Viability qHTS for inhibitors of the SERCaMP assay screened against the NCATS CANVASS Library (AID 1347400); note: nearly all actives have a fitted effect of over 70% in size; note: potency is the fitted concentration of half-maximal effect
# Method in brief: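 SH-SY5Y-GLuc SERCaMP MJH297-derived cells (1000 cells/well) were pre-incubated 4 h at 37C, then exposed to compounds for 48 h. Viability was read as CellTiter-Glo luminescence; bortezomib served as positive control.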
# Nuclear receptor subfamily 1 group I member 3 (Homo sapiens), sequence (Q14994 whole entry, looked up): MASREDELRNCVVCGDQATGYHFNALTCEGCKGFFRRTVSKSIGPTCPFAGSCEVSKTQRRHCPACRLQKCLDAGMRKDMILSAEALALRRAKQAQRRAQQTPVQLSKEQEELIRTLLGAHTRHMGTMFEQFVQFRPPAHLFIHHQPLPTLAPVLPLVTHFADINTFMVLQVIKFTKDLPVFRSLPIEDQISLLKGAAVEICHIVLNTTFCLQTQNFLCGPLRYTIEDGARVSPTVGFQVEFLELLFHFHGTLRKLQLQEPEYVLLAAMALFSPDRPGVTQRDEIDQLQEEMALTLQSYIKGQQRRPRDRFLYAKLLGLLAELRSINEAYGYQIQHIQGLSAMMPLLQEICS
SMILES,Potency [1],Potency [2],Potency [3],Potency [4],outcome [5],Potency [6],Potency [7],Potency [8],Potency [9],Potency [10],Potency [11],Potency [12],Potency [13],outcome [14],outcome [15],Potency [16],outcome [17],Potency [18],Potency [19],Potency [20]
C[C@]12CC[C@]3(C1)[C@H](CC2=O)CC(OC(=O)c1ccccc1)[C@H]1[C@@](CO)(C(=O)O)CCC[C@@]13C (some centres undefined),49.3 µM (active),inactive,inactive,inactive,inactive,inactive,inactive,inactive,inactive,inactive,inactive,inactive,inactive,inactive,inactive,inactive,inactive,inactive,inactive,inactive
O=C(O)Cc1c[nH]c2ccccc12,inactive,inactive,inactive,inactive,inactive,inactive,inactive,inactive,inactive,inactive,inactive,inactive,inactive,inactive,inactive,inactive,inactive,inactive,inactive,inactive
CCC[C@@H](C)/C=C(\C)[C@H](O)[C@H](C)/C=C/CC[C@@H](O)[C@H](C)[C@H](O)[C@H](C)[C@H](O)[C@H](C)[C@H]1O[C@H]([C@H](C)C(=O)O)CC[C@@H]1C,6.21 µM (active),3.75 µM (active),4.73 µM (active),3.34 µM (active),inactive,inactive,inactive,inactive,11.8 µM (active),inactive,16.5 µM (active),,inactive,inactive,inactive,,,,9.33 µM (active),27 µM (active)
C/C=C/C=C/C1(O)C2C=C3C(=O)CC45C(=O)C(O)=C(C)C(=O)C4C1C1(C(=O)C(O)=C(C)C(=O)C351)C2C (centres undefined),39.2 µM (active),inactive,inactive,inactive,inactive,inactive,inactive,inactive,inactive,inactive,inactive,inactive,inactive,inactive,inactive,inactive,inactive,inactive,inactive,inactive
CCCCCCCCCCCCCCC[C@H](O)C[C@@H](O)C[C@@H](O)C[C@@H](O)C[C@@H](O)C[C@H]1CC=CC(=O)O1,44 µM (active),2.11 µM (active),4.21 µM (active),1.49 µM (active),,,26.4 µM (active),9.35 µM (active),9.35 µM (active),inactive,7.39 µM (active),26.3 µM (active),3.72 µM (active),inactive,inactive,3.06 µM (active),,13.2 µM (active),5.24 µM (active),12 µM (active)
C/C1=C\CC(=O)/C=C/C=C\c2csc(n2)[C@@H](C)NC(=O)C[C@@](S)([C@@H](C)C(=O)O)CC1,7.82 µM (active),inactive,inactive,inactive,inactive,inactive,inactive,inactive,inactive,inactive,inactive,inactive,inactive,inactive,inactive,inactive,inactive,inactive,inactive,inactive
CCCCCCCCC[C@@H]1C[C@@H]2CC[C@H]3[C@@H](C(=O)OCCCCN=C(N)N)[C@@H](C)N=C(N1)N23,inactive,13 µM (active),14.7 µM (active),9.2 µM (active),inactive,inactive,inactive,inactive,0.578 µM (active),inactive,,inactive,11.5 µM (active),inactive,inactive,21.2 µM (active),inactive,inactive,inactive,inactive
CO[C@@H]1C[C@@H](C[C@H]2CC[C@H](C)[C@H]([C@@H](C)C(=O)O)O2)O[C@]2(O[C@](C)([C@H]3CC[C@@](C)([C@@H]4O[C@@H]([C@H]5O[C@](C)(O)[C@H](C)C[C@@H]5C)C[C@@H]4C)O3)C[C@H]2C)[C@@H]1C,11 µM (active),4.72 µM (active),9.43 µM (active),0.0941 µM (active),inactive,inactive,inactive,inactive,14.8 µM (active),inactive,14.7 µM (active),14.8 µM (active),0.118 µM (active),inactive,inactive,5.44 µM (active),inactive,inactive,4.67 µM (active),10.7 µM (active)
CO[C@H]1/C=C/CC[C@@H](S[C@@H]2O[C@H](CO)[C@@H](O)[C@H](O)[C@H]2O)CC(=O)O[C@@H](/C(C)=C/[C@H](C)C(=O)CCCC2CC(=O)NC(=O)C2)[C@@H](C)[C@@H]1O,inactive,3.75 µM (active),8.41 µM (active),3.75 µM (active),inactive,inactive,inactive,inactive,20.9 µM (active),inactive,,4.17 µM (active),,,inactive,30.6 µM (active),inactive,inactive,inactive,12 µM (active)
Cc1cc(O)cc2oc(C[C@H](C)O)cc(=O)c12,44 µM (active),inactive,inactive,inactive,inactive,inactive,inactive,inactive,inactive,inactive,inactive,inactive,inactive,inactive,inactive,inactive,inactive,inactive,inactive,inactive
